Luc counter – Kinase-Glo luciferase inhibition (counter-screen) | Potency, µM (titrated, usually from 38.3 µM), usual class: inhibitors | Q27757 | Kinase-Glo luciferase, ATP luminescence, 8 min | 200,000 tested, 0.28% active; further: nearly all actives have a fitted effect of over 60% in size
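Inhibition of Kinase-Glo luciferase light generation was assessed at 10 uM ATP in pH 7.2 imidazole buffer, with luminescence measured after eight minutes at ambient temperature.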
HPGD inh – blocks human HPGD enzyme activity; P15428; purified HPGD, NADH fluorescence kinetic, PGE2 substrate; Potency, µM, usual class: inhibitors; 150,000 tested, 4.3% active; active means well fitted inhibition curve with a large enough effect, not every such curve was filed as active; inconclusive means small, poorly fitted or top-dose-only effect, or another doubt; inactive means no such curve, though single readings can be large or run the other way
Target sequence (P15428 whole entry, looked up): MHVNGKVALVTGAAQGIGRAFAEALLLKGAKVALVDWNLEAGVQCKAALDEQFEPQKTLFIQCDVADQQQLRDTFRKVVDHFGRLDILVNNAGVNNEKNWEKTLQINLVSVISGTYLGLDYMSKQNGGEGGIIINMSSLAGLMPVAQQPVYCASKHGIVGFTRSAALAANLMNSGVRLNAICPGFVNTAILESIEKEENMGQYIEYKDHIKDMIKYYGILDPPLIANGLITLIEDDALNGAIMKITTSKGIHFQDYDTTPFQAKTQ
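NADH formation kinetics: reaction with 30 uM PGE2 and 1 mM NAD+ (final), 20 nM enzyme, Tris-HCl pH 8 with Tween 20, after 15 min compound preincubation at room temperature. Fluorescence change, last versus first of five reads.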
ALDH1A1 block – inhibitors of human aldehyde dehydrogenase 1A1. P00352. Purified ALDH1A1, NADH fluorescence, propionaldehyde substrate. Potency, µM (series often up to 75.3 µM), usual class: inhibitors. 220,000 tested, 7.3% active; active means well fitted inhibition curve with a large enough effect, not every such curve was filed as active; inconclusive means small, poorly fitted or top-dose-only effect, or another doubt; inactive means no such curve, though single readings can be large or run the other way
IMPase Li inh – membrane-permeable IMPase blocker, potentiated with lithium | CHO-M1 cells, IP1 TR-FRET (IP-One), carbachol + lithium | Potency, µM (doses to about 59.4 µM), actives largely listed as inhibitors | 210,000 tested, 0.35% active;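 further: IP1 builds up when IMPase is blocked and the TR-FRET signal falls; nearly all actives have a fitted effect of over 50% in size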
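Steps: plate 2000 CHO-M1 cells per well and culture 16–30 h; add compound and lithium; incubate 30 min, 37C; add d2-IP1 tracer and Eu cryptate anti-IP1 antibody in lysis buffer; read after 10 min at room temperature.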
LMNA splice mod – LMNA splicing modulation; 200,000 tested, 0.01% active; AID 1487; Potency, µM (top dose mostly 46.1 µM), most hits filed as inhibitors; HeLa LMNA splicing GFP/RFP minigene ratio, 48 h; active means well fitted inhibition curve with a large enough effect in the signal ratio, with a control signal flat, not every such curve was filed as active; inconclusive means small, poorly fitted or top-dose-only effect, or effect the other way, or a change in a side signal; the % refers to the signal ratio
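S3 HeLa cells stably expressing lamin A-EGFP splicing minigene plus DsRed2, 600 cells/well, 48 h compound exposure at 37C. Laser-scanning cytometry; analysed as GFP (500-530 nm)/RFP (575-640 nm) total intensity ratio; 0.5% DMSO vehicle.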
Hits are given with their value; i = inactive; ? = inconclusive; nt = no result shown; ! = not confirmed by another sample; [ ] = another dose, or the depositor's remark. An excerpt weighted towards active compounds, which were near 9% of everything screened. Unless noted, the call rests on the fitted dose curve; in most records, active means well fitted curve in the direction sought with a large enough effect; inconclusive means small, poorly fitted or top-dose-only effect, or another doubt; inactive means no such curve, though single readings can be large; an effect the other way counts as inactive or inconclusive.

SMILES	Luc counter	HPGD inh	ALDH1A1 block	IMPase Li inh	LMNA splice mod
O=C(CCNS(=O)(=O)c1cccc2nonc12)NCCc1ccc(Cl)cc1	i	i	20µM	i	i
CN(C(=O)COC(=O)C1CCN(S(=O)(=O)c2cccs2)CC1)c1ccccc1	nt	nt	i	i	nt
COc1ccccc1NC(=O)CN1C(=O)C2(OCCCO2)c2ccccc21	i	i	22µM	i	i
N=c1occ(C(=O)c2cc(F)ccc2O)cc1C(=O)NC1CCCCC1	i	nt	?	i	nt
Cc1nc2c(-c3ccc(F)cc3)c(C)nn2c(C)c1CCC(=O)N1CCC(Cc2ccccc2)CC1	i	?	?	i	i
Cc1cc(C(F)(F)F)nc(SCC(=O)NC2CC3CCC2C3)n1 (centres undefined)	i	20µM	i	i	i
Cc1ccc2nc(NC(=O)CSc3ncc(C(=O)Nc4ccc(F)cc4)c(=O)n3C)sc2c1	nt	nt	nt	nt	i
COc1ccc(NC(=O)/C=C/c2ccc(Br)o2)cn1	nt	nt	22.4µM	i	nt
Cc1ccc(-n2nnnc2SCC(=O)Nc2ccccc2N2CCCCC2)cc1C	i	i	i	i	?
COC(=O)CN1C(=O)C2(C(C#N)=C(N)Oc3ccccc32)C2=C1CC(C)(C)CC2=O (centres undefined)	i	i	6.31µM	i	i
COC(=O)NC(NC(=S)Nc1ccccc1OC)C(Cl)(Cl)Cl (centres undefined)	nt	nt	3.16µM	nt	i
COc1cccc(N=CC2=C(O)CCCC2=O)c1	i	nt	i	i	i
Cc1cc(C)c(Cc2c(C)nc3c(C(=O)NCc4ccco4)cnn3c2C)c(C)c1	i	?	?	i	?
CO[C@H]1COC(=O)[C@@H](Cc2ccccc2)NC(=O)[C@@H](C)COC(=O)C/C=C\[C@@H]1C	nt	nt	i[13.5 µM]	nt	nt
CC(=O)N(CN1C(=O)c2ccc([N+](=O)[O-])cc2C1=O)c1cccc(C(=O)O)c1	i	nt	i	i	?
COc1cc(NC(=S)NC(=O)c2ccc(C(C)(C)C)cc2)ccc1NC(=O)c1cccs1	i	i	11.9µM	i	?
COC(=O)C1=C(C)N(Cc2ccc(C)cc2)C(=O)/C1=C\c1ccc(O)c(OC)c1	i	?	?	i	?
Cc1ccc(NC(=O)CN2CCN(c3ccccc3F)CC2)cc1F	nt	nt	nt	nt	i
O=C(NCc1ccc2c(c1)OCO2)c1cc(-c2ccccn2)nc2ccccc12	i	nt	1.26µM	i	?
N#Cc1cccc(NC(=O)N2CCC3(CC2)CCN(C(=O)c2csnn2)CC3)c1	i	i	?	11µM	nt
CCC(CC)C(=O)N1CCc2cc(OC)c(OC)cc2C1COc1ccccc1OC (centres undefined)	nt	nt	nt	nt	i
Clc1cccc(Cl)c1C(Nc1nncs1)Nc1nncs1	i[7.66 µM]	i	?	i	nt
Cn1c(SCC(=O)Nc2ccc3nc(SCC(=O)N4CCCC4)sc3c2)nnc1-c1ccc(N)cc1	i	8.9µM	13µM	i	i
CCC(Sc1nc2cc3c(cc2c(=O)n1CCCCCC(=O)NCc1ccc2c(c1)OCO2)OCO3)C(=O)NCCCOC (centres undefined)	nt	nt	nt	nt	i
S=C(NCc1cccnc1)Nc1ccc(Oc2ccccc2)cc1	i	nt	31.6µM	i	?
SMILES	Luc counter	HPGD inh	ALDH1A1 block	IMPase Li inh	LMNA splice mod
O=C(O)CCSCc1ccc(I)cc1	i[7.66 µM]	i	i[13.5 µM]	i	nt
CCCOc1ccc(OCCSc2ncccn2)cc1	i	14µM	i	i	i
COc1ccc(C(=O)NCC(=O)NCC(=O)OCC(=O)c2cccs2)cc1	i	i	15.8µM	i	i
C[C@@H](C(=O)Nc1cccc(S(=O)(=O)N2CCOCC2)c1)N1C(=O)C2CC=CCC2C1=O (some centres undefined)	i	nt	i	i	nt
Cc1ccc(S(=O)(=O)Cc2sc3ccccc3[n+]2C)cc1	i	22.4µM	?	i	i
COc1cccc(CCc2ccccc2OCC[C@@H]2C[C@@H](O)CN2C)c1	i	i	i	i	nt
C[C@H](Br)C(=O)Nc1ccc(C(=O)O)c(O)c1	i[7.66 µM]	i	i[13.5 µM]	i	nt
CC1(C)CC2(CC(C)(C)N1)OC(=O)N1CCc3ccccc3C12C (centres undefined)	i	i	i	i	i
O=C(O)c1ccc(CSc2nnc(COc3ccc(Cl)cc3Cl)o2)cc1	i	5µM	?	i	i
O=C(Nc1nccs1)c1ccc(-c2ccccc2Cl)o1	i	?	25µM	i	i
COc1cc(C(=O)OC2CSCC2NC(=O)c2ccccc2)cc(OC)c1OC (centres undefined)	i	nt	i	i	i
Cc1ccc(/C=N/n2c(-c3ccco3)n[nH]c2=S)s1	i	13µM	11µM	i	i
Cc1ccc(NC(=S)NCCc2ccccc2)nc1	i	nt	10µM	i	?
O=C(NNc1c2ccccc2nc2ccccc12)c1ccccc1O	i	i	i	i	17.8µM
Cc1ccc(-n2ncc3c(Nc4ccc5c(c4)OCCO5)ncnc32)cc1C	nt	nt	nt	nt	i
C=C1C(=O)C=C2CN(C(=O)c3ccccc3)[C@@](Cc3ccc(OC)cc3)(C(=O)OC)[C@@H]12	i	7.1µM	?	i	nt
O=C(Nc1nc2ccc(S(=O)(=O)N3CCCC3)cc2s1)C1CCCCC1	i	20µM	8.9µM	i	?
Cc1nnc(NC(=O)CSc2cn(CCNC(=O)c3ccccc3)c3ccccc23)s1	i	i	1.6µM	i	?
O=C(O)c1ccc(NC(CSCc2ccccc2F)C(=O)O)c([N+](=O)[O-])c1 (centres undefined)	i	i	7.94µM	i	i
COC(=O)CN1C(=O)N/C(=C/c2ccc(OC)cc2)C1=O	nt	nt	?	i	nt
CCCC(c1nnnn1Cc1ccco1)N1CCN(C2CCCC2)CC1 (centres undefined)	i	i	i	i	i
Cc1ccc(-n2c(C)cc(C(=S)N3CCOCC3)c2C)cc1C	i	5µM	28µM	i	i
C=CCN=c1scc(-c2ccc3c(c2)NC(=O)CO3)n1/N=C(\C)c1ccccn1	i	nt	2.82µM	i	?
O=C1/C(=C/c2ccco2)SC(=S)N1C1CCS(=O)(=O)C1 (centres undefined)	i	nt	8.9µM	i	?
COc1ccc(-c2nnc(SCC(=O)NCc3cccs3)n2CC(C)C)cc1	i	i	i	i	i
SMILES	Luc counter	HPGD inh	ALDH1A1 block	IMPase Li inh	LMNA splice mod
O=C(Nc1ccccc1N1CCOCC1)c1ccccc1NS(=O)(=O)c1ccc(F)cc1	i	i	i	i	i
O=C(NNC(=O)c1ccc(F)cc1)C(=O)N1CCCCC1	i	i	i	i	i
O=C(CN1CCN(CC(=O)Nc2ccccc2F)CC1)Nc1ccc2c(c1)OCCO2	i	nt	28µM	i	nt
Cc1[nH]c2ccccc2c1C1=NNC(=Nc2ccc(F)cc2)SC1	i	i	20µM	i	?
O=C(CN1CCN(S(=O)(=O)c2ccc(Cl)cc2)CC1)Nc1ccc2c(c1)OCCO2	i	i	?	i	i
COC(=O)/C(=C/c1cn(C)c2ccccc12)[N+](=O)[O-]	i	3.5µM	1.8µM	i	i
